aGal spleen mod – inhibits or activates alpha-galactosidase in human spleen homogenate. human spleen homogenate, 4MU-alpha-Gal fluorescence, 40 min. Potency, µM (titrated, usually from 80 µM), usual class: inhibitors. 240,000 compounds, 0.008% hits. AID 2107
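Fluorogenic readout (Ex 365/Em 440 nm) of 4-methylumbelliferone released from 1 mM 4-MU-alpha-galactoside by spleen homogenate, 40 min at 37C, pH 5.0. Data normalized to no-enzyme and enzyme controls; Hill-equation AC50 from compound titrations.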
GAA glycogen – inhibitors or activators of human alpha-glucosidase glycogen cleavage | P10253 | recombinant GAA, glycogen substrate, Amplex Red glucose oxidase fluorescence | Potency, µM (titrated, usually from 76.4 µM), hits mostly inhibitors | 300,000 compounds, 0.38% hits;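 also: the screen sought inhibitors and activators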
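Recombinant enzyme (4 nM final) with compounds titrated up to 77 uM and bovine liver glycogen (30 ug) in citrate pH 5.0, 0.01% Tween-20, 37 C 40 min. Released glucose detected by Amplex Red/glucose oxidase (Ex 573/Em 610); AC50 from Hill fits.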
GLA inh pH 4.5 – inhibitors of human alpha-galactosidase A at pH 4.5; P06280; purified enzyme, 4-MU-alpha-Gal fluorescence, pH 4.5; activity change, negative = inhibition, % at 105 µM; 230,000 tested, under 10 active
Target sequence (P06280 whole entry, looked up): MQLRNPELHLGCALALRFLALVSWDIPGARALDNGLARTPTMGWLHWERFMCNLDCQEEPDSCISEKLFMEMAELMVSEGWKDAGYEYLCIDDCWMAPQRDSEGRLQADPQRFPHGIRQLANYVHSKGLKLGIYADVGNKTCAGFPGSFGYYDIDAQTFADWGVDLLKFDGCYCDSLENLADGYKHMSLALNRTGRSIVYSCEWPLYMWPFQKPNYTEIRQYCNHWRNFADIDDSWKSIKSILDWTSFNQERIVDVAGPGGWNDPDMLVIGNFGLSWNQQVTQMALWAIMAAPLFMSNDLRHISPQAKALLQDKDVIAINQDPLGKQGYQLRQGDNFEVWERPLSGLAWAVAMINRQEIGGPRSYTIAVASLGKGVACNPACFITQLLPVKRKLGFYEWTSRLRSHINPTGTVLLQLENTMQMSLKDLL
GAA spleen mod – inhibitors or activators of human alpha-glucosidase in spleen homogenate; 240,000 compounds, 0.006% hits; human spleen homogenate, 4-MU-alpha-glucoside fluorescence; Potency, µM (doses to about 79.9 µM), hits mostly inhibitors
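Human spleen homogenate (1 ug) with 4-methylumbelliferyl-alpha-D-glucopyranoside (1 mM final) in 50 mM citrate/phosphate pH 5.0, 0.01% Tween-20; 40 min at 37 C. Stopped at pH 10; 4-MU fluorescence Ex 365/Em 440 nm; AC50 by Hill fit.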
GAA inhib – blocks human lysosomal alpha-glucosidase | purified human GAA, 4-MU-alpha-glucoside fluorescence | Potency, µM (top dose mostly 76.9 µM), most hits filed as inhibitors | 200,000 compounds, 0.005% hits
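Fluorescence at Ex 365/Em 440 nm from 4-methylumbelliferone reported enzyme activity after 20 min at room temperature. Reactions used 4 nM enzyme and 400 uM substrate at pH 5.0; curves fitted with the Hill equation.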
Large screens that a line does not name were inactive. Shown are actives, neighbours in structure and some others; about 0.4% of the full set was active somewhere. Calls follow the shape of the dose curve; as a rule, active = well fitted curve in the direction sought with a large enough effect; inconclusive = small, poorly fitted or top-dose-only effect, or another doubt; inactive = no such curve, though single readings can be large; an effect the other way counts as inactive or inconclusive.

O=C1CC(N(O)c2ccccc2)C(=O)N1Cc1ccccc1 (centres undefined)	GAA glycogen 32µM
O=c1[nH]c(=O)n(Cc2ccco2)c(O)c1/C=N/N1CCCCCC1	none
COc1ccc(NCC(=O)N2CCCC2)cc1Cl	GAA glycogen inconclusive
O=[N+]([O-])C(Br)Br	none (no result: GAA glycogen, GLA inh pH 4.5, GAA inhib)
CCOP(=O)(OCC)C(Nc1cccc(C(F)(F)F)c1)c1ccc(Br)cc1 (centres undefined)	GAA inhib inconclusive
CNC(=O)Oc1cccc2ccccc12	GAA glycogen 35µM (no result: GAA inhib)
O=c1cc(-c2ccc(O)c(O)c2)oc2c(C3O[C@H](CO)[C@@H](O)[C@H](O)[C@H]3O)c(O)cc(O)c12 (some centres undefined)	GAA glycogen 4.5µM, GAA inhib inconclusive
Cc1cc(/C=C2\C(=O)NC(=O)N(c3ccc(F)cc3)C2=O)c(C)n1-c1ccc(C(=O)O)cc1	GAA glycogen inconclusive, GAA inhib 28µM
[Cl-].[Cl-].[Hg+2]	none (no result: GAA glycogen, GLA inh pH 4.5, GAA inhib)
CCCC/C(C)=C/[C@@H](NP(=O)(c1ccccc1)c1ccccc1)c1ccccc1	GAA glycogen 1.3µM, GAA inhib inconclusive
NC(=O)c1ncn(C2OC(CO)C(O)C2O)n1 (centres undefined)	none (no result: GAA glycogen, GAA inhib)
O=C(Nc1ccc(COc2ccccc2)cc1)Oc1ccccc1N1CCOCC1	GAA glycogen 4µM
CC(=O)[O-].CC(=O)[O-].O.O.O.[Pb+2]	none (no result: GAA glycogen, GLA inh pH 4.5, GAA inhib)
O=C1C2CCN(CC2)C1Cc1ccccc1O (centres undefined)	none
CCCC/C=C/[C@@H](NP(=O)(c1ccccc1)c1ccccc1)c1ccccc1OC	none (no result: GAA glycogen, GAA inhib)
Oc1ccc(CC2CC3CCN2CC3)cc1O (centres undefined)	GAA glycogen 3.5µM
O=C1C=CC(=O)C(Cl)=C1	none (no result: GAA glycogen, GAA inhib)
CCCCC/C=C\C/C=C\C/C=C\C/C=C\CCCC(=O)Nc1ccc(O)cc1	GAA glycogen 32µM, GAA inhib inconclusive
O[C@@H]1[C@H](O)[C@H]2[C@@H](O)CCN2C[C@@H]1O	GAA spleen mod 35µM (no result: GAA glycogen, GAA inhib)
C[C@]12CC[C@@H]3c4ccc(O)c(O)c4CC[C@H]3[C@@H]1CC[C@@H]2O	GAA glycogen 8.8µM
CCCCC/C=C\C/C=C\C/C=C\C/C=C\CCCC(=O)Nc1ccc(O)cc1C	aGal spleen mod inconclusive (no result: GAA glycogen, GAA inhib)
C[C@]12CC[C@H]3[C@@H](CCC4=CC(=O)CC[C@@H]43)[C@@H]1CC[C@@H]2O	none (no result: GAA glycogen, GAA inhib)
C[C@]12CC[C@@H]3c4cc(O)c(O)cc4CC[C@H]3[C@@H]1CC[C@@H]2O	GAA glycogen 3.1µM
O=C1CC(NC(=O)C(F)(F)F)=NN1c1ccccc1	GAA glycogen 18µM
N#Cc1c(/N=C/c2c(O)n(Cc3ccco3)c(=O)[nH]c2=O)sc2c1CCCC2	GAA glycogen 14µM
CN1C(=O)C(Cc2ccc3c(c2)OCO3)C(=O)N(C)C1=O	GAA glycogen 40µM
CCN(CC)C(=O)C(C)Oc1cccc2ccccc12 (centres undefined)	none (no result: GAA glycogen, GLA inh pH 4.5, GAA inhib)
O=C1CC(=O)N(Cc2ccccc2)C(=S)N1	none (no result: aGal spleen mod, GLA inh pH 4.5, GAA spleen mod, GAA inhib)
ON1C2CCCCC2N(O)C1c1ccccc1F (centres undefined)	GAA glycogen 8.8µM
CCOc1ccc(-c2nc3ccc(-c4nc5ccc(N6CCN(C)CC6)cc5[nH]4)cc3[nH]2)cc1	aGal spleen mod inconclusive (no result: GAA glycogen, GLA inh pH 4.5, GAA inhib)
NC1CCCC[C@@H]1N (some centres undefined)	none (no result: GAA glycogen, GLA inh pH 4.5, GAA inhib)
CC12CCCCC1N(O)CN2O (centres undefined)	GAA glycogen 18µM
CN1CC(C(=O)c2ccc(Cl)cc2)C(c2ccccc2F)C1 (centres undefined)	none
Cc1cc2c(s1)Nc1ccccc1N=C2N1CCN(C)CC1	GAA glycogen 5.6µM
CC(=O)Oc1c2c(c(CC=C(C)C)c3c1C(=O)C1=CC4CC5C(C)(C)OC(C/C=C(\C)C(=O)O)(C4=O)[C@]15O3)OC(C)(CCC=C(C)C)C=C2 (some centres undefined)	none (no result: GAA glycogen, GAA inhib)
CCOc1cc(/C=C2/NC(=O)N(CC(=O)Nc3cccc(C)c3)C2=O)ccc1O	GAA glycogen 22µM

Screening data deposited in PubChem by National Center for Advancing Translational Sciences (NCATS).
